Screening results (PubChem)
Rows were chosen to be rich in hits. Some 14% of all compounds tested hit in one or more screens of this group.
Sm TGR inh = inhibitors of Schistosoma mansoni thioredoxin glutathione reductase; purified TGR, DTNB reduction, TNB absorbance 405 nm; Potency, µM (highest dose often 114 µM), usual class: inhibitors; 360,000 tested, 3% active; AID 485364; note: nearly all actives have a fitted effect of over 60% in size
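Kinetic colorimetric format: TGR-catalysed, NADPH-driven DTNB reduction monitored via TNB absorbance. Enzyme dispensed at 20 nM; compound exposure 15 min at room temperature before reaction start.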
Pf growth 96h = P. falciparum growth inhibition at 96 hour, primary screen for plastid delayed-death inhibitors; AID 504834; Potency, µM (series often up to 28.7 µM), hits mostly inhibitors; 320,000 tested, 6.9% active; P. falciparum luciferase reporter growth, 96 h
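Two parasite generations (96 h, 37 C, 5% CO2) of compound exposure in infected erythrocytes (0.05% parasitemia, 2% hematocrit). Luciferase-reporter P. falciparum; decreased luminescence indicates inhibited growth, aimed at apicoplast-acting delayed death.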
HCMV inh = human cytomegalovirus inhibition; 410,000 tested, 4.5% active; activity change, negative = inhibition, % at 57.5 µM; HFF cells, HCMV-luciferase reporter, 72 h; active compounds read low; in the data active = activity change below about -60%; inconclusive = no clear call, values can overlap the other calls; inactive = above about -39%
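Human foreskin fibroblasts infected with luciferase-reporter HCMV at MOI 1 PFU/cell, compounds at two doses. Luciferase measured 72 h post infection; normalized to buffer-only basal and Salinomycin (10uM) controls.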
FBPA Giardia inh = Giardia lamblia aldolase inhibition | Potency, µM (top dose mostly 59.6 µM), hits mostly inhibitors | A8B2U2 | 290,000 tested, 0.71% active | purified Giardia FBPA | AID 2451; note: nearly all actives have a fitted effect of over 55% in size
Target sequence (A8B2U2 whole entry, looked up): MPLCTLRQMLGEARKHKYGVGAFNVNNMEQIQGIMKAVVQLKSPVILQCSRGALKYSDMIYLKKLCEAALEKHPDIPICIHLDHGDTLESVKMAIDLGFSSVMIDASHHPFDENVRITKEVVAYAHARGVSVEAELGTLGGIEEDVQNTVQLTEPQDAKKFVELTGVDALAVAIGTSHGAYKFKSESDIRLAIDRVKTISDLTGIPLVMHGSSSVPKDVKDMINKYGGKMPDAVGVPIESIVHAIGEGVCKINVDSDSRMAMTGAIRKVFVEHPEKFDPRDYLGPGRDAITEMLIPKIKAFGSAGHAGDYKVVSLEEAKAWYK
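40 nM FBPA preincubated 10 min at RT with compound (up to 57.5 uM final), then substrate plus GAPDH/TPI/NAD/arsenate coupling and diaphorase/resazurin added. Fluorescence read after 20 min at RT, 525/598 nm.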
Pf growth 48h = inhibits P. falciparum growth in the first generation, 48 h | Potency, µM (titrated, usually from 28.7 µM), usual class: inhibitors | P. falciparum luciferase growth in erythrocytes, 48 h | AID 504832 | 310,000 tested, 5.9% active
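In quantitative HTS format, infected erythrocytes bearing luciferase-reporter parasites were treated for a single generation at 37 C. Luminescence after adding detection reagent served as the growth measure.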
Hits are given with their value; i = inactive; ? = inconclusive; nt = no result given; [ ] = remark or other dose. Unless noted, calls come from the whole dose curve; as a rule, active = well fitted curve in the direction sought with a large enough effect; inconclusive = small, poorly fitted or top-dose-only effect, or another doubt; inactive = no such curve, though single readings can be large; an effect the other way counts as inactive or inconclusive.

SMILES	Sm TGR inh	Pf growth 96h	HCMV inh	FBPA Giardia inh	Pf growth 48h
Cc1ccnc(NC(=O)c2ccc(Cl)c(NC(=O)c3ccccc3C)c2)c1	i	?	nt	i	i
O=c1c2ccccc2nc(COc2ccccc2)n1/N=C/c1cc([N+](=O)[O-])ccc1O	i	?	i	?	2.6µM
O=C(CSc1nc2scc(-c3ccco3)c2c(=O)n1-c1ccccc1)NCC1CCCO1 (centres undefined)	3.16µM	nt	i	i	i
O=C(Nc1cccc2ccccc12)c1ccc([N+](=O)[O-])s1	i	5.22µM	-98.0	i	11.7µM
CCCN1CCC(NC(=S)Nc2ccc(C(=O)OCC)cc2)CC1	i	i	i	i	12µM
Cc1c(NC(=O)C2Cc3ccccc3CN2C(=O)c2ccco2)c(=O)n(-c2ccccc2)n1C (centres undefined)	i[11.4 µM]	nt	i	i	nt
CC(=O)c1ccc(Sc2nnnn2-c2ccccc2)c([N+](=O)[O-])c1	35.5µM	i	-67.2	i	i
COC(=O)c1cc(C(=O)Nc2ccc(C)cn2)cc([N+](=O)[O-])c1	i	12µM	i	i	i
CCn1c(SCC(=O)c2cc(C)ccc2C)nc2cc(S(=O)(=O)N3CCOCC3)ccc21	i	7.4µM	-63	i	?
O=C(COc1coc(CN2CCCc3ccccc32)cc1=O)Nc1cccc([N+](=O)[O-])c1	i	6.6µM	i	nt	?
CC(=O)Nc1ccc(Nc2c(CCC(C)C)c(C)c(C#N)c3nc4ccccc4n23)cc1	i	nt	i	nt	nt
O=C(O)Cn1nnc(-c2ccc(OCc3cccc(C(F)(F)F)c3)cc2)n1	i	nt	i	nt	nt
O=C1N[C@@H](Cc2ccccc2)C(=O)N2[C@H]1C[C@]1([C@]34C[C@H]5C(=O)N[C@@H](Cc6ccccc6)C(=O)N5[C@H]3N(S(=O)(=O)c3ccccc3)c3ccccc34)c3ccccc3N(S(=O)(=O)c3ccccc3)[C@H]21	i	0.738µM	?	nt	1.47µM
CCN=c1scc(C)n1/N=C/c1cc(Br)c(O)c(Br)c1	?	?	?	i	?
Cc1nc2cc(N3CCN(C)CC3)c(NC(=O)Cc3ccccc3)cc2c(=O)n1Cc1ccccc1	i	i	?	i	10µM
CC(C)(C)n1ncc2c(=O)n(CC(=O)N3CCCc4ccccc43)cnc21	?	1.85µM	i	i	i
O=C(NCc1ccc2c(c1)OCO2)c1ccc2c(c1)N(Cc1c(F)cccc1Cl)C(=O)c1ccccc1S2	i	nt	i	nt	nt
CCN(CC)C(=O)COc1cc(C)cc2oc(=O)cc(-c3ccccc3)c12	i	i	i	nt	?
Cn1cccc1C(=O)N1CCC2(CCN(Cc3ccccc3)CC2)CC1	nt	nt	nt	i	nt
CCN(Cc1cccc(F)c1)C(=O)c1ccc2ccccc2n1	i	i	i	i	i
CCNC(=O)C1(C)CCN(C(=O)c2cccc3ccccc23)C1 (centres undefined)	nt	nt	i	nt	nt
CC(=O)c1cccc(NC(=O)Nc2cnn(Cc3ccc(Cl)cc3Cl)c2)c1	i	9.3µM	i	i	nt
Cc1ccc2ncccc2c1NS(=O)(=O)c1ccccc1	i	?	i	i	i
CC(C)N1CCc2c(sc(NC(=O)CCc3ccccc3)c2C(N)=O)C1	i	?	i	i	?
O=C(Nc1ccncc1)c1ccc(Cl)cc1	i	?	i	i	?
O=C1Nc2ccccc2C1(O)c1ccccc1 (centres undefined)	i	0.1µM	i	i	i
CCOC(=O)c1ccc(NC(=O)c2c(NCc3cccc(OC)c3OC)sc3c2CCC3)cc1	i	nt	i	nt	nt
COc1cccc(/C=N/NC(=O)c2c(-c3ccccc3)noc2C)c1O	i	?	-83.5	i	5.86µM
O=C1c2cccc3cccc(c23)C(=O)N1CCN1CCN(CC(O)COCc2ccc(Cl)cc2)CC1 (centres undefined)	i	?	-79.2	i	?
COc1ccc(N2CCN(C(=S)NCCc3ccccc3)CC2)cc1	nt	nt	i	nt	nt
